Experimental findings from the supplement of paper PMC6555819 are described below.

Experiment in all cases: PBM binding z-score (relative to random genomic background probes); higher = stronger binding; sequences stand for … in GC…GCGATTGACAGCGTAGAATGAAGG
Experiment [1] concerns FXR:RXRa (NR concentration 270 nM, RXRa partner concentration 90 nM). The gist of the method: (§1)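 For binding z-scores, the reference was random background probes on custom Agilent 4×180K protein-binding microarrays. These arrays were incubated 1 h with ligand-free nuclear receptor dimers in PBS pH 7.4, 2% milk, 0.02% Triton X-100, 1 mM DTT, 0.2 mg/mL BSA and 0.4 mg/ml salmon testes DNA. Fluorescence was scanned after antibody detection of each partner (one per run) and regression-normalized.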

For experiment [2], the system named is LXRa:RXRa (NR concentration 270 nM, RXRa partner concentration 90 nM). The gist of the method:
as §1

Experiment [3] has as its system LXRa homodimer (NR concentration 270 nM). Summed up:
as §1

Experiment [4] deals with LXRb:RXRa (NR concentration 270 nM, RXRa partner concentration 90 nM). The gist of the method:
as §1

Experiment [5] relates to LXRb homodimer (NR concentration 270 nM). Summed up: as §1
Experiment [6] deals with PPARa:RXRa (NR concentration 270 nM, RXRa partner concentration 90 nM). Summed up: as §1
For experiment [7], the system named is PPARg:RXRa (NR concentration 180 nM, RXRa partner concentration 90 nM). Summed up: as §1
Experiment [8] has as its system PPARg:RXRa 270nM:90nM, anti-RXR (NR concentration 270 nM, RXRa partner concentration 90 nM). The gist of the method: as §1
For experiment [9], the system named is PPARg:RXRa 30nM:10nM, anti-RXR (NR concentration 30 nM, RXRa partner concentration 10 nM). The gist of the method: as §1
Experiment [10] deals with PPARg:RXRa 90nM:30nM, anti-RXR (NR concentration 90 nM, RXRa partner concentration 30 nM). The gist of the method:
as §1

Experiment [11] has as its system PPARg:RXRa DBDmut IVT, anti-RXR (DBD mutation: RXRa K156A/R161A, NR concentration 270 nM, RXRa partner concentration 90 nM). The gist of the method:
as §1

The subject of experiment [12] is PPARg:RXRa IVT, anti-PPARg (NR concentration 270 nM, RXRa partner concentration 90 nM). The gist of the method: as §1
Experiment [13] deals with PPARg DBDmut:RXRa IVT, anti-PPARg (DBD mutation: PPARg1 K132A/R137A, NR concentration 270 nM, RXRa partner concentration 90 nM). The gist of the method:
as §1

The subject of experiment [14] is PPARg DBDmut IVT, anti-PPARg (DBD mutation: PPARg1 K132A/R137A, NR concentration 270 nM). The gist of the method: as §1
Experiment [15] concerns PPARg homodimer (NR concentration 180 nM). The gist of the method: as §1
Experiment [16] relates to PXR:RXRa (NR concentration 270 nM, RXRa partner concentration 90 nM). The gist of the method: as §1
Experiment [17] relates to PXR homodimer (NR concentration 270 nM). The gist of the method: as §1
Experiment [18] concerns RARa:RXR (NR concentration 270 nM, RXRa partner concentration 90 nM). Summed up: as §1
Experiment [19] has as its system RARa homodimer (NR concentration 270 nM). The gist of the method: as §1
Experiment [20] deals with RARb:RXRa (NR concentration 270 nM, RXRa partner concentration 90 nM). The gist of the method:
as §1

TTCCCAAGGTGAAAGGTCGTTGATGCACGCCTTG: the PBM binding z-score in [1] is 3.69; in [2], 3.79; in experiment [3] it was 0.848; in experiment [4] it was 2.97; in [5], -0.253; in [6], 5.44. Moreover, the PBM binding z-score came to 7.9 in experiment [7]; 7.35 in experiment [8]; 6.2 in [9]; 7.54 in [10]; 1.67 in [11]; 4.56 in experiment [12]. Besides, the PBM binding z-score is 0.3 in experiment [13]; -0.0355 in [14]; 1.79 in [15]; 4.12 in experiment [16]; 0.342 in experiment [17]; 5.56 in experiment [18]. The PBM binding z-score in experiment [19] was -0.11; in experiment [20], 3.13.
Take CGAACTAGGTCATTGACAGGACAGTGTATAGTAA: the PBM binding z-score in experiment [1] is 4.45; in [2] it was 3.09; in [3] it was 0.874; in experiment [4] it was 2.13; in experiment [5], 0.106; in experiment [6] it was 4.79. Further, the PBM binding z-score was 7.66 in [7]; 6.32 in [8]; 3.42 in [9]; 5.88 in experiment [10]; 7.92 in experiment [11]; 8.25 in experiment [12]. The PBM binding z-score in [13] was determined as 2.44; in experiment [14], 1.65; in experiment [15] it was 2.13; in experiment [16] it was 1.67; in [17], 0.281; in [18], 2.47. The PBM binding z-score in experiment [19] worked out at 0.571; in experiment [20], 3.63.
Turning to TCGAGTAGGTTATGGGCATTCAGAATGGCGTCGA, the PBM binding z-score in [1] was -0.455; in experiment [2] it was 0.186; in experiment [3] it was -0.538; in experiment [4], -0.2; in experiment [5], -1.18; in experiment [6], 0.825. Moreover, the PBM binding z-score in experiment [7] worked out at 0.399; in experiment [8], 1.47; in experiment [9], 0.906; in [10], 1.13; in [11], 1.95; in experiment [12] it was 1.36. Moreover, the PBM binding z-score in experiment [13] was -0.529; in [14] it was -0.999; in experiment [15] it was 0.0273; in experiment [16] it was -0.316; in [17] it was -0.754; in [18], -0.148. The values for the PBM binding z-score in [19] and in experiment [20] were -0.374 and 0.453, respectively.
Consider AGAATGAGGTTATACGTAGATCGGGGAAGAAAGT, for which the PBM binding z-score amounted to 2.27 in [1]; 2 in experiment [2]; 0.119 in [3]; 1.96 in experiment [4]; 0.366 in experiment [5]; 3.29 in [6]. In addition, the PBM binding z-score in experiment [7] came to 1.84; in [8] it was 2.15; in experiment [9] it was 0.629; in experiment [10], 1.49; in experiment [11] it was 4.33; in [12] it was 2.22. The PBM binding z-score in experiment [13] is 0.772; in experiment [14] it was -0.0447; in [15], 1; in experiment [16], 1.43; in experiment [17] it was 0.718; in [18], 1.92. Further, the PBM binding z-score in experiment [19] stood at 0.264; in experiment [20] it was 1.58.
Turning to ACTAGCAGGCCAAGTTTGGGTCACTCATACAAAG, the PBM binding z-score in experiment [1] is 0.242; in experiment [2], 0.317; in experiment [3], -0.104; in experiment [4], 0.786; in experiment [5], -0.557; in experiment [6] it was 1.28. For the same sequence, the PBM binding z-score in [7] is 0.573; in [8], 0.501; in experiment [9] it was -0.211; in [10], -0.146; in experiment [11], 1.29; in experiment [12], 1.09. Besides, the PBM binding z-score in experiment [13] was -0.419; in experiment [14], -0.428; in experiment [15], 0.652; in experiment [16], 0.707; in [17], -0.211; in [18], 1.55. The results for the PBM binding z-score in experiment [19] and in experiment [20] were -0.601 and 1.53, respectively.
Turning to CCTCGGAGGACAGAAGGTCCGAGCTGTCCGCTTT, the PBM binding z-score in experiment [1] is -0.475; in [2], -0.736; in experiment [3], -0.887; in experiment [4] it was -1.15; in experiment [5], -0.992; in experiment [6], -1.11. Besides, the PBM binding z-score is -0.956 in [7]; -1.22 in experiment [8]; -1.48 in experiment [9]; -1.44 in experiment [10]; -0.468 in experiment [11]; -1.02 in experiment [12]. For the same sequence, the PBM binding z-score is -0.692 in experiment [13]; -1.96 in [14]; -0.27 in experiment [15]; -0.746 in experiment [16]; -0.803 in experiment [17]; -0.601 in [18]. Moreover, the values for the PBM binding z-score in experiment [19] and in experiment [20] were -1.06 and 0.0749, respectively.
With GCTTACGGGTCAAAGGTTATATCATGAATAGAAT, the PBM binding z-score in experiment [1] is 7.77; in experiment [2], 6.12; in experiment [3], 1.25; in experiment [4] it was 5.78; in [5] it was 1.03; in experiment [6] it was 6.94. In addition, the PBM binding z-score came to 11.4 in experiment [7]; 9.51 in [8]; 10.9 in [9]; 11.1 in [10]; 4.73 in experiment [11]; 5.93 in [12]. Also, the PBM binding z-score in experiment [13] is 2.65; in experiment [14] it was 2.07; in [15], 4.59; in [16], 6.41; in experiment [17] it was 0.529; in experiment [18], 8.44. The PBM binding z-score in experiment [19] stood at 1.02; in experiment [20] it was 4.55.
